# High-throughput results deposited in PubChem by National Center for Advancing Translational Sciences (NCATS).
# TDP1 block: qHTS Assay for Inhibitors of Tyrosyl-DNA Phosphodiesterase (TDP1). Potency, µM (doses to about 130 µM), for inactives: at the top dose activity change, negative = inhibition, hits mostly inhibitors. recombinant TDP1, AlphaScreen DNA substrate cleavage. 350,000 compounds, 0.28% hits. AID 485290, 2010; note: potency is the fitted concentration of half-maximal effect; nearly all actives have a fitted effect of over 40% in size
# Target sequence (Q9NUW8 whole entry, looked up): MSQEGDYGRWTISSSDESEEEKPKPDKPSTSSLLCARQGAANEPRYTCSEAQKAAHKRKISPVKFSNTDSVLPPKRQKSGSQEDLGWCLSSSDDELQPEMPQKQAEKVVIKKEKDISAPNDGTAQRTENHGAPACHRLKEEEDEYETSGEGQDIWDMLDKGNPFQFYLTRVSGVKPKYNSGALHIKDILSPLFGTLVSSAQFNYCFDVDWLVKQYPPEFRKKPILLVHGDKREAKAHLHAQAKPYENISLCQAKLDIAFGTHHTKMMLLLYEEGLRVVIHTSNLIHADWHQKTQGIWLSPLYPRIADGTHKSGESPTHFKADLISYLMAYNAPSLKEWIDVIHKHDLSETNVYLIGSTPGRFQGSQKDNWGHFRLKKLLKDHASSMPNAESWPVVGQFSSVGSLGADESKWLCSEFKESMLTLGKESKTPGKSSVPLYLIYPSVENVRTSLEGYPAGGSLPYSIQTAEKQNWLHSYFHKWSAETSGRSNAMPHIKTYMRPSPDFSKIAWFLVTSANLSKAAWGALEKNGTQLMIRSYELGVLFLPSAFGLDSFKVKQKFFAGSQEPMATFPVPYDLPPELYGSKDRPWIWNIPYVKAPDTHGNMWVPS
#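 Here, a 5' biotin and 3' phosphotyrosine-FITC DNA oligonucleotide reports Tdp1 activity: intact substrate bridges AlphaScreen beads, while cleavage leaves a 3' phosphate and drops signal. All incubations at room temperature.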
# ELG1 repair inh: qHTS screen for small molecules that inhibit ELG1-dependent DNA repair in human embryonic kidney (HEK293T) cells expressing luciferase-tagged ELG1. HEK293T ELG1-luciferase reporter, luminescence, 16 h; DNA damage induced by 5-fluorouridine. Potency, µM (highest dose often 46.1 µM), inactives show at the highest dose activity change, negative = inhibition, hits mostly inhibitors. 330,000 compounds, 2.3% hits; note: potency is the fitted concentration of half-maximal effect; nearly all actives have a fitted effect of over 55% in size
#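 Cells (2,000 per well) received 5-fluorouridine plus test compound or DMSO and were incubated 16 hr at 37 °C, 5% CO2. Luciferase activity was read by luminescence 30 min after ONE-Glo addition; signal suppression marked inhibition of damage-induced ELG1 function.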
# TDP1 cell CPT: qHTS for Inhibitors of human tyrosyl-DNA phosphodiesterase 1 (TDP1): qHTS in cells in presence of CPT | Potency, µM (series often up to 46.2 µM), for inactives: at the top dose activity change, negative = growth inhibition, hits mostly inhibitors | AID 686979, 2013 | chicken DT40 Tdp1-/-;hTDP1 cells + 20 nM CPT, ATP luminescence, 48 h | 420,000 compounds, 12% hits; note: potency is the fitted concentration of half-maximal effect; nearly all actives have a fitted effect of over 55% in size
#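 Chicken DT40 Tdp1-/- cells stably complemented with human TDP1 were seeded at 400 cells/well in medium containing 20 nM camptothecin, exposed to pin-transferred compounds, and grown at 37 °C for at least 48 hr. Viability was read as ATP luminescence.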
# IL-1B inflam inh: qHTS for Inhibitors of Inflammasome Signaling: IL-1-beta AlphaLISA Primary Screen; activity change, % at 57.5 µM; THP-1 LPS/ATP IL-1B secretion, AlphaLISA, 16 h; active compounds read low; 360,000 compounds, 4.7% hits; in the data active = activity change below about -50%; inconclusive = mostly about -30% to -49%
#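 THP-1 cells pretreated 1 hr with compounds (up to 57.5 uM final), then stimulated with LPS (250 ng/mL final) plus ATP (1.25 mM final); secreted IL-1B measured by AlphaLISA after 16 hr, decreased signal indicating inhibition.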
# TDP1 cell noCPT: qHTS for Inhibitors of human tyrosyl-DNA phosphodiesterase 1 (TDP1): qHTS in cells in absence of CPT; Potency, µM (highest dose often 46.2 µM), for the others: at the top dose activity change, negative = growth inhibition, most hits filed as inhibitors; 420,000 compounds, 15% hits; AID 686978, 2013; DT40 Tdp1-/- hTDP1 cells, no CPT, ATP luminescence, 48 h; note: potency is the fitted concentration of half-maximal effect; nearly all actives have a fitted effect of over 55% in size
#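 Camptothecin absent (DMSO only). Human TDP1-complemented DT40 knockout cells, 400 cells/well, 37 °C for minimum 48 hr; ATP measured via CellTiter-Glo, 30 min dark incubation, luminescence.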
# Giardia killer: Small Molecules that selectively kill Giardia lamblia: qHTS; 340,000 compounds, 0.15% hits; AID 540267, 2011; activity change, % at 7.66 µM, hits read low; Giardia lamblia trophozoite viability; in the data active = activity change below about -80%; inconclusive = between about -30% and that limit;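 note: parasites exposed to compound for two days anaerobically before the ATP read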
#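 Viability, read as ATP luminescence: trophozoites at 100 cells/well, compound added, 48 hrs anaerobic at 37 deg C, then 15-30 min room-temperature development before reading.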
# * marks the source's active call; other numbers are inactive results; i = inactive; ? = inconclusive; . = no result shown. Sampled rows, rich in hits. Any-hit rate of the full collection: about 19%. Unless noted, calls come from the whole dose curve; as a rule, active = well fitted curve in the direction sought with a large enough effect; inconclusive = small, poorly fitted or top-dose-only effect, or another doubt; inactive = no such curve, though single readings can be large; an effect the other way counts as inactive or inconclusive. % is set by controls: 0 for no effect and ±100 for the full control effect.
SMILES,TDP1 block,ELG1 repair inh,TDP1 cell CPT,IL-1B inflam inh,TDP1 cell noCPT,Giardia killer
Cc1ccc(CNC(=O)c2ccc(COc3ccccc3)cc2)cc1,2.7%,16.4%,-18.1%,i,?,-14.4
CCCCCC(=O)Nc1cc(S(=O)(=O)N2CCCCC2)ccc1N1CCCCC1,.,.,?,-18.5,14.6µM*,-1.6
COc1ccc(CC(N)c2csc(NC(=O)Nc3ccccc3Cc3ccccc3)n2)cc1 (centres undefined),.,.,20.6µM*,-51.9*,16.4µM*,.
Cc1ccnc2c(O)cccc12,.,.,1.26µM*,.,0.891µM*,.
COc1cccc(CCNC(=O)c2c(O)nc3c(C)cccn3c2=O)c1,1.0%,.,18.4µM*,.,?,.
O=C(CSc1nc2ccccc2nc1Cc1ccc(Cl)cc1)N1CCN(c2ccccc2F)CC1,0.0%,.,16.4µM*,.,20.6µM*,.
COc1ccc(OC)c(NC(=O)c2c(NCc3ccc(N(C)C)cc3)sc3c2CCCC3)c1,11.4%,.,20.6µM*,.,?,.
CCCN(N=Nc1cccc([N+](=O)[O-])c1)c1cccc([N+](=O)[O-])c1,4.7%,-7.1%,?,-50.6*,?,-6.6
O=c1c(Cl)nc2cc(Cl)ccc2n1CCNc1ncc(C(F)(F)F)cc1Cl,-2.0%,?,0.517µM*,26.9,0.581µM*,-10.9
COc1ccccc1OCC1CNC(=O)O1 (centres undefined),.,.,8.2%,.,5.6%,.
O=S(=O)(c1ccc(N=C2NN=C(c3cc(F)ccc3F)CS2)cc1)N1CCOCC1,8.1%,?,8.2µM*,-76.2*,6.51µM*,-25.6
O=C(N/N=C\c1cc(Br)c(Br)o1)c1cncc(Br)c1,1.8%,-13.7%,?,9.6,?,4.6
N#Cc1cc2[nH]c3ccccc3c2[n+](-c2ccc([N+](=O)[O-])cc2)c1N,3.7%,-1.9%,7.9%,-97.5*,?,0.7
O=C(CN1CCN(S(=O)(=O)c2ccc(F)cc2)CC1)c1ccc(O)c(O)c1,5.4%,?,?,14.4,23.1µM*,25.9
O=[N+]([O-])c1ccc(Sc2cc[n+]([O-])c3ccccc23)c([N+](=O)[O-])c1,8.4%,?,2.59µM*,-108.2*,2.06µM*,19.6
CCN(CC)c1nc(C#N)cc(-c2ccc(OC)cc2)n1,?,?,8.2µM*,-9.0,10.3µM*,?
Cc1ccc(C(=O)C(C)OC(=O)c2nc(Cl)ccc2Cl)cc1 (centres undefined),5.7%,0.6%,-1.3%,-19.5,8.6%,3.1
COc1ccc(OC)c(NC(=O)CN(C)S(=O)(=O)c2ccc(Cl)cc2)c1,0.0%,-12.2%,-8.5%,10.2,-29.9%,18.3
COc1ccc(Oc2nnnn2-c2ccccc2)cc1,0.0%,?,9.3%,-20.0,-3.7%,16.6
O=C(Nc1ccc(O)cc1)c1ccccc1OCc1ccccc1,2.5%,?,?,-71.4*,?,-14.4
O=C(NC1CCCCC1)c1ccc2c(c1)N(Cc1ccc(Cl)cc1)C(=O)c1ccccc1S2(=O)=O,-1.2%,.,-17.9%,.,-27.8%,.
N=C1/C(=C\c2ccc(-c3cc(Cl)cc(Cl)c3)o2)C(=O)N=C2SC=C(c3ccccc3)N12,0.6%,0.8%,?,1.2,?,-5.1
Cc1onc(-c2ccccc2)c1C(=O)N/N=C/c1ccc([N+](=O)[O-])s1,8.9%,?,16.4µM*,-13.4,13µM*,?
CCOC(=O)N1CCC(NC(=O)CC2C(=O)NCCN2Cc2ccccc2F)CC1 (centres undefined),0.3%,0.0%,9.6%,-0.8,14.5%,20.3
CC(C)(C)OC(=O)N1CC=C2C(C#N)=C(N)C(C#N)(C#N)C(c3cccs3)C2C1 (centres undefined),6.8%,-22.3%,?,-21.5,23.1µM*,13.8
SMILES,TDP1 block,ELG1 repair inh,TDP1 cell CPT,IL-1B inflam inh,TDP1 cell noCPT,Giardia killer
CN(C)CCN(C(=O)c1ccc(S(=O)(=O)N(C)C)cc1)c1nc2cc3c(cc2s1)OCCO3,4.6%,?,0.0%,7.6,-25.5%,-1.6
CC(=O)c1ccccc1OCC(O)CN1CCN(C(c2ccccc2)c2ccccc2)CC1 (centres undefined),3.2%,?,?,0.0,?,1.8
COc1ccc(-c2cn3nc(N4CCCC(C(=O)Nc5ccc(Cl)cc5C)C4)sc3n2)cc1 (centres undefined),2.5%,.,?,.,-16.9%,.
CCOc1ccc(CC2S/C(=N/c3ccccn3)NC2=O)cc1 (centres undefined),3.0%,-7.5%,-19.9%,36.9,?,-6.5
COc1ccccc1CNC(=O)C1CCN(S(=O)(=O)c2ccc3c(ccn3C)c2)CC1,6.5%,.,-3.9%,.,?,.
O=C(c1ccccc1[N+](=O)[O-])N(CCc1ccccc1)Cc1ccccc1,2.5%,-10.0%,16.4µM*,-2.4,11.6µM*,3.9
